# The panel holds about 83,000 compounds, 20% with a hit somewhere; the sample as a whole holds those more often.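 Step 1: grow cells in 96-well plates. Step 2: add test compound at a single concentration. Step 3: incubate 48 h. Step 4: record percent growth.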 Unmarked numbers belong to inactive results. Active and inactive are the calls of the source. The calls were made as follows: active = growth percent below 10; inactive = the rest.
# Tests used:
# Assay in all cases: NCI-60 one-dose screen, 48 h (100 = growth as untreated, 0 = no growth, -100 = all killed)
# Settings in all cases: 10 µM
# [1] = system: NCI-H23 lung
# [2] = system: NCI-H226 lung
# [3] = system: NCI-H322M lung
# [4] = system: HOP-62 NSCLC
# [5] = system: NCI-H460 lung
# [6] = system: HOP-92 NSCLC
# [7] = system: NCI-H522 lung
# [8] = system: A549/ATCC NSCLC
# [9] = system: 786-0 renal
# [10] = system: COLO 205 colon
Structure (SMILES),growth [1],growth [2],growth [3],growth [4],growth [5],growth [6],growth [7],growth [8],growth [9],growth [10]
O=[N+]([O-])c1cc2ncccc2c2ncccc12,81.3%,96.3%,80.3%,137%,66.9%,109%,15.8%,88.4%,110%,95.6%
Cc1cccc2c1O/C(=C\c1ncc([N+](=O)[O-])n1C)C2=O,-13.7% (active),-25% (active),-17.9% (active),-33.5% (active),-29.1% (active),-32.6% (active),-55.8% (active),-25.7% (active),-28.5% (active),-52.3% (active)
CCOCC[P+](c1ccccc1)(c1ccccc1)c1ccccc1,36%,80%,82%,50.3%,58.7%,-6.22% (active),26.2%,45.3%,72.5%,44.5%
Clc1cc(Cl)c(OCCCCCCN2CCNCC2)c(Cl)c1,53.9%,94%,78.3%,77.6%,-39.8% (active),-0.831% (active),55.1%,53.8%,23.1%,-71.3% (active)
Nc1c(C(=O)Nc2ccccc2F)sc2nc3c(cc12)C(=O)CCC3,42.8%,75.1%,68.8%,42.7%,11.4%,53.6%,-15.2% (active),22%,41.5%,5.76% (active)
CC(=O)Oc1c(C)c(C)c2c(c1C)CCC(C)(CC(=O)OCCCCCCCCCCC[P+](c1ccccc1)(c1ccccc1)c1ccccc1)O2 (stereo not given),-52.2% (active),13.2%,13.7%,-84.7% (active),-46.5% (active),-85.4% (active),-78.5% (active),-72% (active),-92% (active),-73.9% (active)
COc1ccc(C2=NNC(c3sc(Cl)nc3Cl)C2)cc1 (stereo not given),93.7%,54.4%,90.3%,72.5%,103%,75.2%,9.05% (active),94.7%,99.2%,63.1%
CCCCN(CCCC)c1ccc(C(=NC(C)CCCN(CC)CC)c2ccc(N(C)C)cc2)cc1 (stereo not given),-60.3% (active),-34.9% (active),-14.2% (active),-80.4% (active),-76.9% (active),-45.5% (active),-66.8% (active),-16.4% (active),-86.4% (active),-88.4% (active)
N=C(N)c1ccc(-c2ccc(-c3ccccc3)s2)cc1F,-65.9% (active),-62.7% (active),-88.5% (active),-83% (active),-79.5% (active),-83.7% (active),-75.2% (active),-74.2% (active),-85% (active),-78.1% (active)
COc1cc(-c2nc3ccc(C)cc3[nH]2)ccc1OCc1nnc(-c2ccc(CC(C)C)cc2)o1,93.2%,86.9%,97.2%,90.6%,90.8%,79.4%,97.4%,93.5%,90%,103%
CCN(CC)CCn1c(=N)n(CC(O)c2ccc(Cl)c(Cl)c2)c2ccccc21 (stereo not given),91.2%,92.2%,99.5%,85.3%,104%,58.1%,45%,89.6%,79.9%,18.5%
COc1ccc2nc(C)cc(Nc3ccc(Cl)cc3)c2c1,104%,99.9%,95.1%,104%,91.8%,156%,105%,92.2%,109%,107%
COc1ccc(-c2nnc(SC/C(=N\O)c3ccccc3)o2)cc1,89.3%,95.5%,113%,97.7%,98.8%,98.4%,71.4%,107%,97.2%,110%
CC1(C)CC(=O)c2c(nc3ccc(Cl)cc3c2-c2ccccc2)C1,89.9%,97.6%,103%,92.1%,90.1%,45.6%,73%,95.7%,101%,94.5%
FC(F)(F)c1ccc(-c2cnc(Br)nc2NC2CCCCCC2)cc1,33.1%,53.1%,78.2%,53.5%,28.6%,-21.4% (active),7.77% (active),28.8%,54.6%,25.1%
CC(=O)Nc1nc(C)c(C(=O)N/N=C/c2cccn2C)s1,96%,90.7%,150%,109%,109%,56.1%,86%,104%,111%,125%
CC(=O)N(O)c1ccc(/C=C/c2ccccc2)cc1,31%,-20.6% (active),29.4%,42.7%,8.15% (active),-5.13% (active),68.3%,25.6%,19.9%,46.5%
CCOC(=O)C1=C(Nc2ccc(OC)cc2)C(N)=NC1=N,52.6%,42.9%,50.2%,52.4%,22.2%,48.4%,42%,31.8%,59.3%,-10.1% (active)
CCOC(=O)[C@@H]1[C@H](c2ccccc2)[C@H]([N+](=O)[O-])[C@H](c2cn(-c3ccccc3)nc2C)N1Cc1ccccc1,88.6%,66.6%,104%,64.2%,41.9%,69.8%,80.6%,66.2%,74.5%,64.7%
CCOc1nc(-c2ccccc2)cc2c(O)c(C(=O)NC(C)C)[nH]c(=O)c12,97%,105%,120%,99.7%,105%,58.2%,88.3%,104%,112%,118%
COc1ccc(C2C=C(c3ccc(OC)c(OC)c3)N=C3SC=CN32)c(Br)c1 (stereo not given),89.3%,70.7%,87.5%,103%,87.5%,77.5%,60.8%,82.3%,92.3%,94.8%
Cc1[nH]nc2c(=S)[nH]c(=O)[nH]c12,103%,94.3%,103%,105%,105%,87.9%,98.7%,100%,97.3%,109%
N#CC1C=Cc2c(ccc3ccccc23)N1C(=O)c1ccccc1 (stereo not given),29.8%,12.9%,22.6%,50%,1.38% (active),50.6%,9.32% (active),26.9%,34%,-39.8% (active)
COc1ccc(-c2nnc(COc3ccc(NC(=O)Nc4cccc(C(F)(F)F)c4)cc3F)o2)cc1,56.6%,87.9%,43.4%,67.4%,39.3%,25.5%,-21.2% (active),57.8%,78.9%,88.1%
C[C@@H]1C(=O)N(C[C@H](Cc2ccccc2)NC(=O)OCc2ccccc2)[C@]1(Cc1ccccc1)C(=O)OCc1ccccc1,34.3%,48.5%,72.4%,70.9%,34.9%,51.2%,28.9%,20.8%,58.3%,7.23% (active)
O=C(Nc1ccc(OCc2nnc(-c3ccccc3)o2)c(F)c1)Nc1ccc(Cl)c(Cl)c1,53%,72.3%,62.5%,76.6%,36.6%,55.5%,35%,55.5%,82.1%,58.9%
Cc1nc(N)sc1Sc1nc2ccc(Cl)cc2c(=O)n1-c1ccc(Oc2ccccc2)cc1,74%,86.4%,111%,116%,82%,74.4%,85.3%,70.2%,68.5%,102%

# Source: PubChem BioAssay (NCI)
